D1 ag: Allosteric Agonists of the Human D1 Dopamine Receptor: qHTS | AID 504660, 2011 | activation, % at 2 µM | 360,000 compounds, 1% hits | HEK293 T-REx D1 cells, calcium flux, agonist mode; note: 0% is about no effect
Target sequence (P21728 whole entry, looked up): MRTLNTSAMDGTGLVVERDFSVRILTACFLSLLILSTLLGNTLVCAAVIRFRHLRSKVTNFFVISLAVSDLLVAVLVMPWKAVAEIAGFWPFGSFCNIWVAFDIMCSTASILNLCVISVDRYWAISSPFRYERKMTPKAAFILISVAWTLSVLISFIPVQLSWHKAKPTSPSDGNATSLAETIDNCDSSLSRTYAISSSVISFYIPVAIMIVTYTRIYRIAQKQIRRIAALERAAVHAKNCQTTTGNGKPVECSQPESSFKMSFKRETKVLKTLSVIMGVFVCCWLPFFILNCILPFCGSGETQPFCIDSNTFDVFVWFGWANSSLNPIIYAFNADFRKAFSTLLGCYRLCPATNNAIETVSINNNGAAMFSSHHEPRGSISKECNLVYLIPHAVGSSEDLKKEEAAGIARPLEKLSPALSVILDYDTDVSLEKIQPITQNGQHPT
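Inducible HEK293 T-REx D1 cells, force-coupled to calcium signalling, were plated at 4000 cells/well with tetracycline and held overnight at 30 C. After no-wash calcium dye loading, compound-evoked calcium rise over 180 s flagged agonists.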
TRHR ag: qHTS for Small Molecule Agonists and Allosteric Enhancers of Human TRH Receptor: Primary Screen for Agonists | Thyrotropin-releasing hormone receptor (Homo sapiens), P34981 | TRHR cells, calcium flux fluo-8, FDSS agonist mode | activation, % at 2 µM | 360,000 compounds, 0.18% hits | AID 493084, 2011; note: 0% is about no effect
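Steps: seed TRHR cells overnight; add fluo-8 no-wash Ca dye, RT 30 min–1.5 h; record 10 s baseline; pin-transfer compounds; monitor fluorescence 1 cycle/s for the agonist window. Calcium increases flag candidate agonists.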
D1 antagonist: Antagonist of Human D 1 Dopamine Receptor: qHTS | HEK293 TREx D1 cells, calcium flux, dopamine EC80; active compounds read low | D(1A) dopamine receptor (Homo sapiens), P21728 | 360,000 compounds, 3.2% hits | activity change, negative = inhibition, % at 10 µM; in the data active = activity change below about -30%; note: % is set by controls: 0 for no effect and ±100 for the full control effect
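Compound effects on dopamine-evoked calcium signalling were measured in tetracycline-induced HEK293 Trex D1 cells. Dopamine at EC80 followed a 180 s compound pre-read, and fluorescence was tracked kinetically for 180 s more.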
TRHR enhancer: qHTS for Small Molecule Agonists and Allosteric Enhancers of Human TRH Receptor: Primary Screen for Enhancers. 360,000 compounds, 0.66% hits. AID 493056, 2011. Thyrotropin-releasing hormone receptor (Homo sapiens), P34981. TRHR cells, fluo-8 calcium fluorescence, EC20 TRH enhancement. enhancement, % at 2 µM; in the data active = enhancement above about 30%; note: 0% is about no effect
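TRHR-expressing cells loaded with fluo-8 calcium dye were read kinetically (ex 480/em 530) during compound addition, then stimulated with an EC20 of TRH (10 nM final). Enhancement of the Gq-mediated intracellular calcium response was scored.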
D1 potentiator: Potentiators of Human D1 Dopamine Receptor: qHTS; D(1A) dopamine receptor (Homo sapiens), P21728; 360,000 compounds, 0.036% hits; AID 504651, 2011; potentiation, % at 10 µM; HEK293 TREx D1 cells, calcium flux, dopamine EC20 potentiation; in the data active = potentiation above about 30%; note: 0% is about no effect
The depositor's hits bear a star; nt = no result given; ! = not confirmed by another sample. A selection: hits, their analogues and other compounds. The true share with any hit is near 4.6%. Cut-off read from the data, not from the text of the source, unless noted: active = activation above about 30%; inactive = the rest.

SMILES	D1 ag	TRHR ag	D1 antagonist	TRHR enhancer	D1 potentiator
O=C(COC(=O)c1cccc(S(=O)(=O)N2CCN(c3ccccc3)CC2)c1)NCc1ccco1	6	0	-15	35*	-5
COc1ccccc1N(C)S(=O)(=O)c1ccc(C(=O)Nc2ncc(C)s2)cc1	3	1	-1	3	-3
Cc1n[nH]c(C)c1CCc1nc2c3ccccc3nc(SCC(N)=O)n2n1	2	0	13	33*	6
Cc1nn(CCC(=O)Nc2ccccc2Br)c(=O)c2nn(-c3ccccc3)c(C)c12	0	-1	-6	2	-5
COC(=O)c1ccc(NC(=O)CSc2ccc(-c3sc(-c4ccccc4)nc3C)nn2)cc1	0	0	-46*	1	-6
CCOC(=O)Cc1ccc(NC(=O)N(Cc2ccc(OC)cc2)C2CCN(C(C)=O)CC2)cc1	-2	0	-6	7	6
O=C(Nc1ccc(S(=O)(=O)N2CCCCCC2)cc1)c1ccco1	2	0	-5	1	2
CCOc1ccc(NC(=O)Cc2ccc(NC(=O)N3CCCCc4ccccc43)cc2)cc1	1	0	-14	2	-4
CC(Oc1ccc(F)cc1)C(=O)Nc1ccc(S(=O)(=O)NC2=NCCCCC2)cc1 (stereo unspecified)	33*	4	-6	5	0
O=C(COC(=O)c1cccc(OC(F)F)c1)NC(=O)NC1CCCCC1	43*	-1	-11	2	-3
CC1(C(=O)NC2CCCCC2)Cc2ccccc2C(=O)N1Cc1ccccc1Cl (stereo unspecified)	2	1	1	-5	2
Cc1c(C(=O)Nc2cccc(C(F)(F)F)c2)oc2ccc3c(c12)C(=O)CC(C)(C)O3	3	0	-15	-1	-2
CN(Cc1ccccc1)c1nc2c(S(=O)(=O)c3cccc(Cl)c3)nnn2c2ccsc12	2	0	-32*	7	-3
CCOc1ccc2nc(N3CCC(C(=O)NC4CCCCC4)CC3)sc2c1	9	0	-3	0	0
COc1ccc(NC(=O)/C(C#N)=C/c2ccc(Br)o2)cc1	6	0	-1	0	1
S=C(NCc1ccc(Cl)cc1)Nc1ccncc1	26	0	-43*	-12	-6
Clc1ccc(OCCCn2cncn2)cc1Cl	56*	0	-28	5	-19
Cc1cc(OCC(=O)Nc2ccc(N3CCN(C)CC3)cc2)ccc1Cl	24	0	-83*	-6	-19
O=C(CC1CCCC1)N1CCN(S(=O)(=O)c2ccc(F)cc2)CC1	7	0	14	3	nt
O=C(COc1ccc(Cl)cc1)NCCc1csc(-c2cccc(F)c2)n1	3	0	10	-7	-4
COc1ccc(-n2c(SCc3ccccc3F)nc3c([nH]c4ccccc43)c2=O)cc1	0	1	-6	2	-1
O=C(NC1CC1)c1cc2c(s1)-c1ccccc1OC2	0	0	-46*	2	-10
S=c1[nH]nc(-c2ccncc2)n1/N=C/C=C/c1ccco1	0	0	-2	-11	-5
CCCCOc1ccc(OC(=O)c2sc3ncn(Cc4cccc(F)c4)c(=O)c3c2C)cc1	8	0	-10	10	-1
O=C(c1ccc2c(c1)N(Cc1ccccc1)C(=O)c1ccccc1S2(=O)=O)N1CCN(c2ccccn2)CC1	11	0	-3	-4	-3
SMILES	D1 ag	TRHR ag	D1 antagonist	TRHR enhancer	D1 potentiator
Cc1ccc2nc(Cl)c(CNCc3ccccc3)cc2c1	4	0	-35*	27	5
Cc1ccc(S(=O)(=O)N2CCCCC2)cc1C(=O)NCc1ccccn1	-3	1	14	2	3
CCc1ccc2c(c1)-c1ccccc1S(=O)(=O)N2CC(=O)N1CCCCC1	4	0	-1	-8	1
CCOc1ccccc1-c1noc(CSc2nnc(-c3ccccc3)n2-c2cccc(C)c2)n1	8	1	-8	-8	1
COC(=O)c1ccc(NC(=O)CN(c2cccc(C(F)(F)F)c2)S(C)(=O)=O)cc1	2	5	10	2	-5
N=c1oc2cc(O)ccc2cc1C(=O)Nc1nc2ccccc2s1	6	3	7	2	-10
Cc1ccc(S(=O)(=O)N(C)Cc2nc(-c3ccccc3)oc2C)cc1	1	-1	0	-4	1
Cc1ccc(CCNC(=O)CCS(=O)(=O)c2cc3c(cc2C)NC(=O)CO3)cc1	0	0	-86*!	3	-1
CCOc1cc(S(=O)(=O)NCc2cccs2)ccc1Cl	2	0	-37*	-1	-3
COC(=O)c1ccccc1N(C)S(=O)(=O)c1cc2c3c(c1)CC(=O)N3CCC2	2	0	0	1	-1
O=C(Nc1ccc(NC(=O)c2cc3ccccc3o2)cc1)c1ccc2c(c1)OCCO2	3	-1	-43*	3	1
CCN(CC(=O)Nc1sc2c(c1C#N)CCC(C)C2)Cc1nc2ccccc2c(=O)[nH]1 (stereo unspecified)	3	0	-61*	7	-13
COc1ccc(-c2nc3ccccc3n3c(-c4ccc(OC)cc4)c4c(=O)n(C)c(=O)n(C)c4c23)cc1	1	-1	-13	14	-4
Cc1cc(NC(=O)CSCC(=O)Nc2ccccc2OC(F)F)no1	1	0	3	2	0
Cc1ccc(NC2=NC3(CCCCC3)N=C(N)N2)c(C)c1	-1	0	-66*	-5	-6
CCOC(=O)C1=C(CN(CC)Cc2ccccc2)NC(=O)NC1c1ccc(OC(C)C)cc1 (stereo unspecified)	6	3	-45*	5	-3
CCOc1ccccc1NC(=S)N1CCCCCC1	9	-1	-37*	0	4
Cc1ccc2scc(N3CCN(c4ccccc4)CC3)c(=O)c2c1	2	0	-7	5	-1
CCN(CC(=O)Nc1ccccc1OC)C(=O)CCc1ccccc1	-3	0	7	39*	5
Cc1ccccc1Cn1c(COc2ccc(Cl)cc2)nc2ccccc21	62*	-1	-65*	3	-3
CCOC(=O)CN(Cc1sccc1C)C(=O)Nc1cccc(OC)c1	0	1	-37*	4	-9
